# aSyn 5UTR inh: MLPCN primary screen, SNCA 5' untranslated region. alpha-synuclein 5'UTR reporter, inhibitor activity. inhibition, % (tested at 7.5 µM). hit rate 0.82% among 300,000. AID 1813, 2009; in the data active = inhibition above about 60%;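 note: H4 neuroglioblastoma cells stably carrying SNCA 5'UTR luciferase fusion; 0% = DMSO wells and 100% = positive control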
# Ba/F3 V617F tox: reduced viability of JAK2V617F-dependent Ba/F3 cells, primary screen, JAK2V617F inhibitor project, cell-based, Ba/F3 EpoR-JAK2V617F, luminescence | ATP luminescence | AID 1446, 2008 | inhibition, % at 5.6 µM | hit rate 1.1% among 220,000;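 active = inhibition above the campaign mean plus 3 SD over all tested compounds, cut at about 24% in these data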;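 note: cytokine-independent growth of Ba/F3 cells driven by EpoR plus mutant JAK2; 0% = DMSO-treated cells and 100% = JAK inhibitor I control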
# APP transl inh: inhibitors of APP translation via 5'UTR reporter, primary screen, APP 5'UTR luciferase, SH-SY5Y cells | SH-SY5Y APP 5'UTR-luciferase reporter, luminescence | hit rate 0.82% among 190,000 | inhibition, % at 2 µM | AID 1285, 2008;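 active = inhibition above a set limit, derived from the sample mean plus 3 SD, cut at about 45% in these data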
# KLF5 inhibitor: KLF5 expression inhibitors, primary screen, DLD-1 cells, luminescence; DLD-1 KLF5 promoter-luciferase reporter; hit rate 0.23% among 290,000; AID 1700, 2009; inhibition, % at 5 µM;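 active = inhibition above a per-plate limit of that plate's mean compound inhibition plus 3 SD, cut at about 60% in these data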;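 note: 0% = DMSO wells and 100% = LY294002 at 200 µM; higher means less KLF5 promoter-driven luciferase light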
# BaF3 tox: parental Ba/F3 cell viability inhibition, counter-screen for JAK2V617F inhibitor project, murine pro-B, CellTiter-Glo luminescence. CellTiter-Glo ATP luminescence. inhibition, % at 5.6 µM. hit rate 1.1% among 220,000;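 active = inhibition above a per-campaign cutoff, the mean inhibition of all tested compounds plus 3 SD, cut at about 27% in these data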;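 note: 0% = DMSO wells and 100% = JAK Inhibitor I control wells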
# IEC-6 cytotox: cytotoxicity in IEC-6 intestinal epithelial cells, primary screen, cytotoxicity control for KLF5 inhibitor project, cell-based, luminescence; IEC-6 cytotoxicity, luminescence viability; hit rate 0.78% among 290,000; inhibition, % at 5 µM;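 note: 0% = plate median of test compound wells and 100% = cytotoxic reference compound wells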
# BaF3 parental 2: parental Ba/F3 cell viability inhibition, counter-screen for JAK2V617F inhibitor project, murine pro-B, CellTiter-Glo luminescence; shares compounds with Ba/F3 V617F tox; cells kept alive by added IL-3; inhibition, % at 5.6 µM; hit rate 31% among 580; AID 1520, 2009;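 active = cell growth inhibition above the hit limit set in the earlier mutant JAK2 cell screen, cut at about 27% in these data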;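 note: plate controls were DMSO-treated cells for no effect and JAK Inhibitor I control wells for full effect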
# JAK2V617F confrm: viability loss in Ba/F3 EpoR-JAK2V617F cells, confirmation, JAK2V617F inhibitor project, cell-based, luminescence, triplicate | shares compounds with Ba/F3 V617F tox | CellTiter-Glo luminescence | inhibition, % at 5.6 µM | hit rate 66% among 580 | AID 1521, 2009;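 active = mean inhibition above the hit cutoff derived in the earlier primary screen, cut at about 25% in these data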;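 note: 0% = DMSO-treated cells and 100% = JAK inhibitor I control wells; higher means lower luminescence from reduced cell ATP and viability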
# IEC-6 tox confirm: cytotoxic compounds in IEC-6 epithelial cells, confirmation, cytotoxicity control, cell-based, luminescence; hit rate 63% among 1,900; inhibition, % at 5 µM; IEC-6 rat intestinal epithelial viability; shares compounds with IEC-6 cytotox; AID 1907, 2009;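 note: 0% = vehicle and 100% = reference cytotoxic drug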
# * hit, by the source's call; x = not tested or not shown. The list is not random: actives were taken first. Their share in the collection is about 2.2%. Cut-off read from the data, not from the text of the source, unless noted: active = inhibition above about 22%; inactive = the rest.
SMILES,aSyn 5UTR inh,Ba/F3 V617F tox,APP transl inh,KLF5 inhibitor,BaF3 tox,IEC-6 cytotox,BaF3 parental 2,JAK2V617F confrm,IEC-6 tox confirm
NC(=O)C1CCCN1S(=O)(=O)c1ccc2ccccc2c1 (configuration not stated),13.1,x,x,-70.7,x,-5.6,x,x,x
O=C(Nc1cc(Cl)cc(Cl)c1)C1CCCC1,14.5,x,x,-32.6,x,-5.7,x,x,x
CCOC(=O)c1sc(Nc2nc(C)cc(OC)n2)nc1C,-24.9,5.3,-5.6,-19.7,10.1,6.4,x,x,x
O=C1c2ccc3c4c(ccc(c24)C(=O)N1CCCCO)C(=O)N(CCCCO)C3=O,110.7*,31.6*,28.5,9.5,13.1,29.1*,78.9*,91.4*,36.6*
Cn1cc([N+](=O)[O-])c(C(=O)Nc2cc(Oc3ccccc3)cc([N+](=O)[O-])c2)n1,11.8,26.4*,97.4*,-9.9,1.6,22.7*,32.3*,98.6*,18.8
O=C(/C(=N/N=C/c1ccc(O)c(O)c1)c1ccccc1)c1ccccc1,4.0,49.1*,4.1,-24.1,10.2,-4.0,9.4,98.8*,x
CCCS(=O)(=O)c1nnnn1-c1cccc(OC)c1,-5.7,38.7*,61.8*,5.5,4.7,32.9*,76.2*,99.3*,47.8*
C#CCOCCOCCOCCNc1nc(N2CCN(C(=O)[C@H](CCCCN)n3cc([C@@H](N)CO)nn3)CC2)nc(N2CCN(C(=O)[C@H](Cc3cc4ccccc4[nH]3)n3cc([C@@H](N)CC(C)C)nn3)CC2)n1,-9.9,-4.3,8.6,-15.4,0.4,-3.3,x,x,x
NC(=O)Nc1ccc(Nc2ccccc2)cc1,-3.0,2.0,x,-13.6,0.2,-1.4,x,x,x
COc1ccc2[nH]c(CN3CCN(CC=C(C)C)C(CCO)C3)c(C)c2c1 (configuration not stated),-9.8,x,x,-16.7,x,1.4,x,x,x
Cc1ccc(OCCN2C(=O)C(=O)c3cc(C)ccc32)cc1,-15.1,24.8*,84.3*,-31.6,7.1,90.6*,57.4*,99.5*,46.4*
O=C(CCC1CCCC1)Nc1ccc(C(=O)NCc2cccnc2)cc1,71.9*,31.3*,28.6,-21.3,20.1,85.4*,29.6*,99.6*,45.5*
Nc1nnnn1/N=C/C(Br)=C/c1ccccc1,-250.6,73.7*,90.7*,10.1,-1.6,100.7*,105.3*,99.7*,54.4*
COc1ccc(CS(=O)(=O)/C(Cl)=C(/Cl)C(=O)Nc2ccc(OC)nc2)cc1,-24.0,31.8*,84.0*,44.7,4.9,87.7*,99.3*,99.1*,29.2*
Cc1ccc2nc(C)cc(Nc3ccc([N+](=O)[O-])cc3)c2c1,10.0,37.5*,19.3,5.0,4.2,6.3,1.5,82.0*,x
Cn1c(=O)c2c(nc(N3CCN(c4ccc([N+](=O)[O-])cc4)CC3)n2C)n(C)c1=O,-20.6,1.5,x,-8.8,-1.9,0.9,x,x,x
O=C(Nc1ccc(Oc2ccc(NC(=O)Nc3ccccc3Cl)cc2)cc1)Nc1ccccc1Cl,-5.5,-2.4,x,1.1,1.2,14.7,x,x,-2.2
CC(=O)Cc1cc(O)c2ccccc2c1OC(=O)c1ccccc1,-7.4,27.8*,-6.6,-12.3,-3.8,54.9*,27.6*,40.5*,-9.2
Cc1ccccc1NC(=O)c1cccc(NC(=O)c2ccco2)c1,-15.3,x,x,-7.0,x,0.0,x,x,x
COc1ccccc1N(C(=O)CCl)c1cn(C(C)=O)c2ccccc12,38.1,74.9*,x,-7.4,-1.0,56.8*,4.1,86.9*,23.3*
Cc1cc(NC(=O)CSc2ccccc2)no1,-42.9,0.9,-9.4,-16.3,5.9,0.2,x,x,x
